Cell viability data for eleven compounds are collected here from the supplement of paper PMC10981050.

Experiment in all cases: cell viability relative to vehicle control; higher = less cytotoxic
Holding throughout (conditions): 10 µM

One test deals with K562. Put shortly: (§1)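 CRISPR-edited SRSF2 P95 mutant and isogenic wild-type clones of four leukaemia lines were screened against Selleck bioactive, kinase and epigenetic probe libraries, with identity-inconsistent compounds removed. Compounds were acoustically dispensed into 384-well plates at a single 10 µM dose, with 2000 cells in 50 µL medium per well. After 48 h, supernatant was removed and CellTiter-Glo luminescence was read. Viability was expressed as percent of the on-plate DMSO vehicle control, analysed in Genedata Screener.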

Another test concerns MARIMO. Put shortly: as §1
In a further test the test system is MOLM14. Put shortly:
as §1

The subject of a further test is OCI-AML2. The essentials:
as §1

Molecules are shown by their SMILES. “And” between values parts separate entries of the source, which are not always exact repeats. Equal entries are not always repeated.

Broadly, the cell viability is a read-out of living cells in per cent, often relative to untreated cells. As for `Cc1c(Cl)cccc1Nc1ccccc1C(=O)O` [Tolfenamic acid], the cell viability in the test on K562 (SRSF2 genotype: SRSF2 P95H/wt) was 103% and 101%; with K562 (SRSF2 genotype: SRSF2 wt/wt), 101%; with MARIMO (SRSF2 genotype: SRSF2 P95H/wt) it was 107%; in the test with MARIMO (SRSF2 genotype: SRSF2 wt/wt) it was 102%; in the test with MOLM14 (SRSF2 genotype: SRSF2 P95H/wt), 99.8%; with MOLM14 (SRSF2 genotype: SRSF2 wt/wt), 102%. Besides, the cell viability with OCI-AML2 (SRSF2 genotype: P95H/wt) and with OCI-AML2 (SRSF2 genotype: wt/wt) was 106% throughout.
As for `CC(C)c1cc2c(cc1S(=O)(=O)O)[C@@]1(C)CCC[C@@](C)(C(=O)O)[C@@H]1CC2` [Ecabet sodium], the cell viability with K562 (SRSF2 genotype: SRSF2 P95H/wt) was 95.2% and 96.4%; in the test with K562 (SRSF2 genotype: SRSF2 wt/wt), 105%; in the test on MARIMO (SRSF2 genotype: SRSF2 P95H/wt), 96.6%; in the test on MARIMO (SRSF2 genotype: SRSF2 wt/wt), 101%; with MOLM14 (SRSF2 genotype: SRSF2 P95H/wt), 97%; with MOLM14 (SRSF2 genotype: SRSF2 wt/wt), 99.7%. Further, the cell viability was 105% in the test with OCI-AML2 (SRSF2 genotype: P95H/wt) and 91.8% with OCI-AML2 (SRSF2 genotype: wt/wt).
For the compound `CO/N=C(\C(=O)N[C@@H]1C(=O)N2C(C(=O)OCOC(=O)C(C)(C)C)=C(/C=C\c3scnc3C)CS[C@H]12)c1csc(N)n1` [Cefditoren pivoxil], the cell viability with K562 (SRSF2 genotype: SRSF2 P95H/wt) was 103% and 99.7%; with K562 (SRSF2 genotype: SRSF2 wt/wt) it was 101%; in the test on MARIMO (SRSF2 genotype: SRSF2 P95H/wt), 104%; in the test on MARIMO (SRSF2 genotype: SRSF2 wt/wt), 111%; in the test on MOLM14 (SRSF2 genotype: SRSF2 P95H/wt) it was 94.5%; in the test on MOLM14 (SRSF2 genotype: SRSF2 wt/wt), 103%. Also, the cell viability with OCI-AML2 (SRSF2 genotype: P95H/wt) worked out at 102%; in the test on OCI-AML2 (SRSF2 genotype: wt/wt), 111%.
`CN1CCN(c2ccc(OC(F)(F)F)c(Nc3ncc4c(n3)-c3c(c(C(N)=O)nn3CCO)CC4)c2)CC1`: the cell viability in the test on K562 (SRSF2 genotype: SRSF2 P95H/wt) is 29.2% and 49.6%; with K562 (SRSF2 genotype: SRSF2 wt/wt), 46%; in the test with MARIMO (SRSF2 genotype: SRSF2 P95H/wt), 24.7%; with MARIMO (SRSF2 genotype: SRSF2 wt/wt) it was 22.9%; in the test with MOLM14 (SRSF2 genotype: SRSF2 P95H/wt) it was 17.5%; in the test on MOLM14 (SRSF2 genotype: SRSF2 wt/wt) it was 4.9%. Also, the cell viability in the test on OCI-AML2 (SRSF2 genotype: P95H/wt) came out at 14.6%; in the test with OCI-AML2 (SRSF2 genotype: wt/wt), 18.8%.
As to `OCc1ccc(-c2ccc(-c3ccc(CO)s3)o2)s1`, the cell viability was 56.7% and 54.9% in the test on K562 (SRSF2 genotype: SRSF2 P95H/wt); 7.66% with K562 (SRSF2 genotype: SRSF2 wt/wt); 63.2% with MARIMO (SRSF2 genotype: SRSF2 P95H/wt); 66% in the test with MARIMO (SRSF2 genotype: SRSF2 wt/wt); 11.3% with MOLM14 (SRSF2 genotype: SRSF2 P95H/wt); 8.82% in the test with MOLM14 (SRSF2 genotype: SRSF2 wt/wt). Besides, the cell viability in the test with OCI-AML2 (SRSF2 genotype: P95H/wt) is 9.11%; in the test with OCI-AML2 (SRSF2 genotype: wt/wt), 18.3%.
Consider `CC1(C)CC[C@]2(C(=O)O[C@@H]3O[C@H](CO)[C@@H](O)[C@H](O)[C@H]3O)CC[C@]3(C)C(=CC[C@@H]4[C@@]5(C)CC[C@H](O[C@@H]6O[C@H](C(=O)O)[C@@H](O)[C@H](O)[C@H]6O)C(C)(C)[C@@H]5CC[C@]43C)[C@@H]2C1` [Chikusetsusaponin IVa], for which the cell viability in the test with K562 (SRSF2 genotype: SRSF2 P95H/wt) was 100% and 103%; with K562 (SRSF2 genotype: SRSF2 wt/wt), 106%; in the test with MARIMO (SRSF2 genotype: SRSF2 P95H/wt), 103%; in the test on MARIMO (SRSF2 genotype: SRSF2 wt/wt) it was 114%; with MOLM14 (SRSF2 genotype: SRSF2 P95H/wt), 102%; in the test with MOLM14 (SRSF2 genotype: SRSF2 wt/wt), 105%. Also, the cell viability in the test with OCI-AML2 (SRSF2 genotype: P95H/wt) stood at 104%; in the test with OCI-AML2 (SRSF2 genotype: wt/wt), 111%.
Take `Cc1cc(C)c(CNC(=O)c2cc(-c3ccc(CN4CCOCC4)cc3)cc3c2cnn3C2CCCC2)c(=O)[nH]1`: the cell viability with K562 (SRSF2 genotype: SRSF2 P95H/wt) was 105% and 117%; in the test on K562 (SRSF2 genotype: SRSF2 wt/wt) it was 120%; in the test on MARIMO (SRSF2 genotype: SRSF2 P95H/wt) it was 113%; in the test on MARIMO (SRSF2 genotype: SRSF2 wt/wt), 111%; in the test on MOLM14 (SRSF2 genotype: SRSF2 P95H/wt) it was 104%; with MOLM14 (SRSF2 genotype: SRSF2 wt/wt) it was 107%. The cell viability worked out at 111% with OCI-AML2 (SRSF2 genotype: P95H/wt) and 106% with OCI-AML2 (SRSF2 genotype: wt/wt).
As for `C=C[C@](C)(O)CC[C@@H]1[C@@]2(C)CCCC(C)(C)[C@@H]2CC[C@@]1(C)O` [Sclareol], the cell viability is 93.2% and 93.5% with K562 (SRSF2 genotype: SRSF2 P95H/wt); 95.6% in the test with K562 (SRSF2 genotype: SRSF2 wt/wt); 94.5% with MARIMO (SRSF2 genotype: SRSF2 P95H/wt); 94.3% in the test on MARIMO (SRSF2 genotype: SRSF2 wt/wt); 106% in the test on MOLM14 (SRSF2 genotype: SRSF2 P95H/wt); 103% in the test with MOLM14 (SRSF2 genotype: SRSF2 wt/wt). The cell viability is 89.2% in the test on OCI-AML2 (SRSF2 genotype: P95H/wt) and 85.1% in the test on OCI-AML2 (SRSF2 genotype: wt/wt).
Consider `COc1ccccc1` [Anisole], for which the cell viability is 96.8% and 90.2% in the test with K562 (SRSF2 genotype: SRSF2 P95H/wt); 102% in the test on K562 (SRSF2 genotype: SRSF2 wt/wt); 98.6% in the test with MARIMO (SRSF2 genotype: SRSF2 P95H/wt); 101% in the test on MARIMO (SRSF2 genotype: SRSF2 wt/wt); 94.6% in the test on MOLM14 (SRSF2 genotype: SRSF2 P95H/wt); 101% in the test with MOLM14 (SRSF2 genotype: SRSF2 wt/wt). Moreover, the cell viability with OCI-AML2 (SRSF2 genotype: P95H/wt) was 99.5%; in the test with OCI-AML2 (SRSF2 genotype: wt/wt), 110%.
In the case of `O=C(O)CCN1C(=O)/C(=C/c2ccc(-c3ccc([N+](=O)[O-])cc3)o2)SC1=S`, the cell viability in the test on K562 (SRSF2 genotype: SRSF2 P95H/wt) is 104% and 106%; in the test with K562 (SRSF2 genotype: SRSF2 wt/wt) it was 111%; with MARIMO (SRSF2 genotype: SRSF2 P95H/wt), 100%; in the test with MARIMO (SRSF2 genotype: SRSF2 wt/wt), 98.5%; in the test on MOLM14 (SRSF2 genotype: SRSF2 P95H/wt), 93.3%; in the test with MOLM14 (SRSF2 genotype: SRSF2 wt/wt) it was 101%. Moreover, the cell viability came out at 103% in the test on OCI-AML2 (SRSF2 genotype: P95H/wt) and 109% in the test on OCI-AML2 (SRSF2 genotype: wt/wt).
As to `Cc1ccc(-c2nn(C(C)(C)C)c3ncnc(N)c23)cc1`, the cell viability with K562 (SRSF2 genotype: SRSF2 P95H/wt) was 64.5% and 82.4%; in the test on K562 (SRSF2 genotype: SRSF2 wt/wt) it was 63.5%; with MARIMO (SRSF2 genotype: SRSF2 P95H/wt) it was 99.2%; in the test with MARIMO (SRSF2 genotype: SRSF2 wt/wt), 102%; in the test on MOLM14 (SRSF2 genotype: SRSF2 P95H/wt), 58.6%; in the test with MOLM14 (SRSF2 genotype: SRSF2 wt/wt), 85.9%. The cell viability with OCI-AML2 (SRSF2 genotype: P95H/wt) was found to be 82%; in the test on OCI-AML2 (SRSF2 genotype: wt/wt), 78.6%.
